PubChem BioAssay AID720597 (Broad Institute, 2013)
Results with a measured potency or affinity are listed apart. Unmarked numbers belong to inactive results.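 How the source made its calls: active means fitted half-maximal dose no more than twice the top valid tested dose, for compounds that lower signal; inconclusive means fit invalid, or curve flat with activity between -70 and -30; inactive means potency past limit, curve flat within ±30, or signal increasing.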

biological target: NAD-dependent protein deacylase sirtuin-5, mitochondrial (Homo sapiens) (UniProt Q9NXA8); assay: SIRT5 deacylase inhibitors, dose response, biochemical, fluorescence imaging, cherry-pick, set 6 (AID 720597); conditions: Purified SirT5, succinyl-peptide-AMC/trypsin fluorescence; series mostly up to 15 µM; activity change, negative = inhibition: at the top concentration;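 further: lower AMC signal can also come from blocking the trypsin step; 0% = median of neutral control wells and -100% = median of positive control wells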
Sequence (Q9NXA8 whole entry, looked up): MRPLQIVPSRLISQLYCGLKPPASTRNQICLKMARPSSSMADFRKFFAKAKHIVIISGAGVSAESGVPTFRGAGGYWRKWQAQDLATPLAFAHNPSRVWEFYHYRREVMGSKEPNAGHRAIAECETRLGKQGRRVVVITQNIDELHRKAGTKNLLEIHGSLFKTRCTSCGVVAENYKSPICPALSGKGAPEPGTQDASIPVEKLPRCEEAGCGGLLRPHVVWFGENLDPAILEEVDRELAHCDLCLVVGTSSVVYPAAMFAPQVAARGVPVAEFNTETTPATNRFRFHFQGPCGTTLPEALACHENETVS

Q: How did the “activity change, negative = inhibition” value turn out when `COc1ccc(S(=O)(=O)Nc2ccc3c(c2)C(=O)N([C@H](C)CO)C[C@@H](C)[C@H](CN(C)S(=O)(=O)c2ccccc2)OCCCC[C@H](C)O3)cc1` was run?
A: -24.8%

Q: For `COCCOC(=O)N1C(=O)[C@@]2(c3cc(C#CCCO)ccc31)[C@H](c1ccccc1OCCO)N1[C@H](c3ccccc3)[C@H](c3ccccc3)OC(=O)[C@H]1[C@@H]2C(=O)N1CCN(c2ncccn2)CC1`, which “activity change, negative = inhibition” value is on record?
A: -16.8%

Q: For `C[C@@H]1CN([C@H](C)CO)C(=O)c2cc(N(C)C)ccc2O[C@H]1CN(C)C(=O)Nc1ccc(F)cc1`, which “activity change, negative = inhibition” value is on record?
A: -7.29%

Q: With `Cc1ccc(S(=O)(=O)Nc2ccc3c(c2)C(=O)N([C@H](C)CO)C[C@@H](C)[C@@H](CN(C)Cc2ccc(C(F)(F)F)cc2)OCCCC[C@H](C)O3)cc1` as the molecule, how does the “activity change, negative = inhibition” value read?
A: -3.28%

Q: How did the “activity change, negative = inhibition” value turn out when `C[C@H](CO)N1C[C@H](C)[C@H](CN(C)S(=O)(=O)c2ccc(F)cc2)Oc2c(NC(=O)c3nc4ccccc4s3)cccc2C1=O` was run?
A: 4.27%

Q: How did the “activity change, negative = inhibition” value turn out when `C[C@H](CO)N1C[C@H](C)[C@@H](CN(C)Cc2ccc(Oc3ccccc3)cc2)Oc2ccc(NS(=O)(=O)c3ccc(Cl)cc3)cc2CC1=O` was run?
A: 3.3%

Q: For `C[C@@H]1CN([C@@H](C)CO)C(=O)Cc2cc(NS(=O)(=O)c3ccc(Cl)cc3)ccc2O[C@H]1CN(C)Cc1ccc(Cl)c(Cl)c1`, which “activity change, negative = inhibition” value is on record?
A: 5.95%

Q: How did the “activity change, negative = inhibition” value turn out when `C[C@@H]1CN([C@H](C)CO)C(=O)c2cc(NS(=O)(=O)c3ccc(F)cc3)ccc2O[C@@H](C)CCCCO[C@@H]1CN(C)CC1CCCCC1` was run?
A: -21.2%

Q: With `C[C@@H]1CN([C@H](C)CO)C(=O)c2cc(N(C)C)ccc2O[C@H]1CN(C)S(=O)(=O)c1ccccc1` as the molecule, how does the “activity change, negative = inhibition” value read?
A: -5.41%

Q: How did the “activity change, negative = inhibition” value turn out when `C[C@@H]1CCCCO[C@@H](CN(C)Cc2ccc(C(F)(F)F)cc2)[C@H](C)CN([C@@H](C)CO)C(=O)c2cc(NS(=O)(=O)c3ccccc3)ccc2O1` was run?
A: 18%

Q: `C[C@@H]1CN([C@H](C)CO)S(=O)(=O)c2ccc(C3=CCCCC3)cc2O[C@H]1CN(C)C(=O)Nc1ccc2c(c1)OCO2` was tested. Which “activity change, negative = inhibition” value did it give?
A: 2.16%

Q: For `C[C@@H]1CN([C@@H](C)CO)S(=O)(=O)c2ccc(/C=C/c3ccccc3)cc2O[C@@H]1CN(C)C(=O)Nc1cc(F)ccc1F`, which “activity change, negative = inhibition” value is on record?
A: -20.6%

Q: `O=S(=O)(c1ccc(F)cc1)N1CCCCN2[C@H](CO)[C@@H](c3ccc(-c4ccccc4F)cc3)[C@H]2C1` was tested. Which “activity change, negative = inhibition” value did it give?
A: -9.98%
